DAX1 inh-1: inhibitors of human orphan nuclear receptor DAX1 (NR0B1) | inhibition, % at 6.75 µM | HEK293 Gal4-DAX1 luciferase reporter, luminescence | actives 0.99% (n = 340,000);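 active = inhibition above the mean over all tested compounds plus 3 SD, cut at about 4.2% in these data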;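 also: inhibition shows as a rise in luminescence from relieved DAX1 repression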
Target sequence (P51843 207-470 limits assumed): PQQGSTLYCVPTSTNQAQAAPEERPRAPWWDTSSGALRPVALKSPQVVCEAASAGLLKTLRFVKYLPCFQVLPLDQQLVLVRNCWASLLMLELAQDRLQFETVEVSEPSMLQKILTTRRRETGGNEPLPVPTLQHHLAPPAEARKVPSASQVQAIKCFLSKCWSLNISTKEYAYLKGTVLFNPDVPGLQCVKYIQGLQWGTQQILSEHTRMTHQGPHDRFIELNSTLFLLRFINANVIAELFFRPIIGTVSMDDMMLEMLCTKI
hcDAF-12 act: activates DAF-12 receptor from parasite H. contortus. HEK293 hcDAF-12 lit1-tk-luc reporter, luminescence; 0% DMSO, 100% Δ7-dafachronic acid. activation, % at 6.8 µM. actives 1.4% (n = 370,000). AID 652067;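 active = activation above the mean of all tested compounds plus 3 SD, cut at about 5.5% in these data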
hgDAF-12 ag: activates the H. glycines DAF-12 receptor ligand-binding domain | activation, % at 6.8 µM | HEK293 GAL4-hgDAF12 UAS-luciferase reporter, agonist luminescence; normalized to butyrate control | AID 687014 | actives 1.8% (n = 370,000);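 active = activation above a cutoff set at the mean of all screened compounds plus 3 SD, cut at about 10% in these data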
GAA850 FXN act: activators of GAA850 frataxin (FXN) promoter; AID 540364; HEK293 lucGAA850 FXN promoter luciferase reporter, 24 h; percent of 10 µM SAHA response; activation, % at 6 µM; actives 0.56% (n = 360,000);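 active = activation above the average of all compounds screened plus 3 SD, cutoff fixed separately per campaign, cut at about 7.5% in these data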
DAX1 inh-2: blocks DAX1 repression of SF-1 activated StAR promoter. HEK293T StAR-luciferase reporter, SF-1/DAX-1 repression relief. inhibition, % at 6.8 µM. actives 1.1% (n = 370,000). AID 652010;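 active = inhibition above the mean over all tested compounds plus 3 SD, cut at about 3.6% in these data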;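 also: higher inhibition means more luminescence from relief of DAX-1 repression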
ssDAF12 agonist: S. stercoralis DAF-12 activation, primary screen. HEK293 ssDAF-12/GRIP1 lit1-tk-luc reporter, luminescence; % of 3 µM dafachronic acid response. actives 1% (n = 370,000). AID 652126. activation, % at 6.8 µM;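 active = activation above the mean over all tested compounds plus 3 SD, cut at about 0.9% in these data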
Large screens that a line does not name were inactive. A selection: hits, their analogues and other compounds. The true share with any hit is near 4.5%.

CCOC(=O)CC(=O)CSc1nc2ccc(OC)cc2cc1C	ssDAF12 agonist 1.7
Cc1cc(NC(=O)c2ccc3c(c2)C(=O)N(CC(C)C)C3=O)no1	none
C(=N\Nc1nc(-c2ccccc2)cs1)/c1cccs1	hcDAF-12 act 5.8
COc1ccc(NC(=O)CSc2nc3c([nH]c4ccccc43)c(=O)n2C)c(OC)c1	ssDAF12 agonist 0.9
O=C(Nc1ccc2c(c1)OCCO2)c1cncc(Br)c1	hgDAF-12 ag 11.1
O=C(CSc1nnc(-c2cccnc2)n1Cc1ccco1)Nc1ccc(F)cc1Cl	none (no result: DAX1 inh-1, GAA850 FXN act)
CCC(CO)NCc1ccccc1OC(C)C (stereo not drawn)	DAX1 inh-1 5.0
COc1cc(/C=N/NC(=O)c2cc(C)oc2C)ccc1O	none
COc1ccc2nc(/N=C\N(C)C)sc2c1	none
C#CCSc1nc(-c2cccs2)ccc1C#N	none
CC(=O)OCCN1c2ccccc2Sc2cnccc21	hgDAF-12 ag 11
C(=N\Nc1nc(-c2ccccc2)cs1)/c1ccncc1	none
O=C(Nc1csc([N+](=O)[O-])c1)Nc1ccccc1Cl	none
CN(C)S(=O)(=O)c1ccc(Cl)c(NC(=O)COc2ccccc2[N+](=O)[O-])c1	ssDAF12 agonist 0.9
O=C1c2ccccc2C(=O)N1CCOc1cccc(Br)c1	DAX1 inh-2 4.4
CCN(CC)c1ccc(/C=N/NS(=O)(=O)c2ccc(CNC(C)=O)cc2)cc1	none
CC(=O)N1CCN(C(=O)c2ccco2)CC1	none
O=C(N[C@H](Cc1ccccc1)C(=O)N1CCN(C(=O)N2CCOCC2)CC1)[C@H]1O[C@@H](n2ccc(=O)[nH]c2=O)[C@H](O)[C@@H]1O	none (no result: DAX1 inh-1, GAA850 FXN act)
CCC(=O)Nc1ccc(C(=O)N/N=C/c2cc(Br)c(OC)cc2OC)cc1	ssDAF12 agonist 1.9
CCn1c2ccccc2c2cc(C=NNC(=O)CSc3nc4ccccc4c(=O)n3-c3ccccc3)ccc21	none (no result: DAX1 inh-1, GAA850 FXN act)
COC(=O)c1sccc1NC(=O)c1ccccc1	none
CC(C)N1Cc2nnn(Cc3ccc(F)cc3)c2-c2cc(F)ccc2S1(=O)=O	none (no result: DAX1 inh-1, GAA850 FXN act)
COc1ccc(CC(=O)OCC(=O)c2ccc[nH]2)cc1	none
O=C1CC[C@@H]2CC3(C[C@@H]4CCN1[C@H]24)Nc1ccccc1NC3=NC1CCCCC1 (stereo partly drawn)	DAX1 inh-1 5.2
Nc1nc2n(n1)C(=O)CC(c1ccccc1)N2 (stereo not drawn)	DAX1 inh-2 3.7
O=C(CCc1ccccc1)NNC(=O)COc1ccc(Br)cc1	none
O=C(c1ccccc1Oc1ccccc1)N1CCC(Oc2cccnc2)CC1	none (no result: DAX1 inh-1, GAA850 FXN act)
Cc1ccc2nc(SCC(=O)Nc3cc([N+](=O)[O-])ccc3F)[nH]c2c1	hcDAF-12 act 6.1
CC(=O)c1sc(NC(=O)c2ccccc2)nc1-c1ccccc1	DAX1 inh-1 4.8, hgDAF-12 ag 12.2
CC(=O)NNC(=O)c1csc(-c2csc(C)n2)n1	DAX1 inh-1 7.3
CC[C@@H](C)[C@@H]1CN([C@@H](C)CN2CCC[C@H]2CN2C(N)=NC[C@@H]2Cc2ccccc2)C(=N)N1CCc1ccc(Cl)c(Cl)c1	DAX1 inh-1 5.2 (no result: hcDAF-12 act, hgDAF-12 ag, DAX1 inh-2, ssDAF12 agonist)
O=C(c1ccco1)N1CCN(C(=O)c2ccco2)CC1	none (no result: DAX1 inh-1, GAA850 FXN act)
COC(=O)C1CN(C2CCCC2)CCS(=O)(=O)N1Cc1cn(Cc2ccc(F)cc2)nn1 (stereo not drawn)	none (no result: DAX1 inh-1, GAA850 FXN act)
COc1ccc(-c2cc(C(=O)NC3CCCC3)no2)cc1	hcDAF-12 act 6.5, hgDAF-12 ag 11.9
CCOc1ccc(S(=O)(=O)Nc2cccc(C(=O)NCC(c3ccccc3)N(C)C)c2)cc1 (stereo not drawn)	DAX1 inh-2 3.6
C=CCSc1nncn1/N=C/c1ccc(OC)cc1	DAX1 inh-1 4.9, hgDAF-12 ag 11.2
Cc1ccc(OCC(O)CN2C(=O)NC(C)(C)C2=O)cc1C (stereo not drawn)	hgDAF-12 ag 11
Oc1cccc(C=NNc2ccccn2)c1	none
CCN(CC)c1ccc(C=NNc2ccc([N+](=O)[O-])cn2)cc1	none
Cc1ccc(CSc2nc3c(c(=O)[nH]2)CCC3)cc1	none
Cc1ccc(S(=O)(=O)N(C)c2ccc(C(=O)NCC(c3ccccc3)N3CCCC3)cc2)cc1 (stereo not drawn)	DAX1 inh-2 4.0
CCCCCCCCN1C(=O)[C@@H](CC(=O)N2CCN(C(=O)C3CC3)CC2)C[C@@]2(C(=O)OC)C1=C[C@H](C(C)(C)C)O[C@@H]2C	none (no result: DAX1 inh-1, GAA850 FXN act)
Cc1ccc(-c2cc3nc(NCCc4ccncc4)n(C)c(=O)c3s2)cc1	DAX1 inh-2 4.0 (no result: DAX1 inh-1)
Cc1ccc(NC(=O)c2cc(-c3ccc(F)cc3)on2)cc1C	DAX1 inh-1 6.1
Brc1ccc(-c2csc(N/N=C/c3ccco3)n2)cc1	none
CC(=O)NCc1ccc(S(=O)(=O)N/N=C/c2ccccc2)cc1	none
CCCc1cc(=O)[nH]c(SCc2nc3ccccc3s2)n1	hcDAF-12 act 6.0
CCN(CC)Cc1c(NC(=O)c2ccccc2)sc(C)c1C	hgDAF-12 ag 11
COc1ccc(N2CCN(CCCNC(=O)Cc3ccc(C(F)(F)F)cc3)CC2)cc1	none (no result: DAX1 inh-1, GAA850 FXN act)
Cc1ccc(S(=O)(=O)N2CCC(=O)N(C(COCc3cccc(Cl)c3)Cc3ccccc3)CC2)cc1 (stereo not drawn)	none
Cc1ccc(C(=O)Nc2nc3ccc(S(C)(=O)=O)cc3s2)o1	hgDAF-12 ag 11.7
COC(=O)[C@@H](Cc1c[nH]c2ccccc12)NC(=O)CCC(=O)c1ccc(F)cc1	hcDAF-12 act 5.6
O=c1[nH]c2ccccc2nc1-c1c[nH]c2ccccc12	hcDAF-12 act 6.5
O=c1c2ccccc2nc2ccc(NCc3ccco3)nn12	DAX1 inh-1 5.2
COc1ccc(/C=N/Nc2ccc(C(=O)O)cc2)cc1Br	DAX1 inh-2 4.0
CCC(CC)C(=O)Nc1cccc(/C(C)=N\NC(=O)c2ccc(C)s2)c1	none
C/C(=N\NC(=O)c1nnn(-c2nonc2N)c1CN1CCc2ccccc21)c1ccccc1O	hcDAF-12 act 5.6
Cc1ccc(S(=O)(=O)NCC2CN(S(=O)(=O)c3ccc(C)cc3)c3ccccc3C(=O)N2c2ccc(F)cc2)cc1 (stereo not drawn)	none (no result: DAX1 inh-1, GAA850 FXN act, DAX1 inh-2)
CCC1(CC)NC(=O)N(CC(=O)NCc2ccc3c(c2)OCO3)C1=O	none
CCOC(=O)c1ccc(C(=S)N2CCCC2)cc1	none
O=[N+]([O-])c1ccc(Cl)c(S(=O)(=O)Nc2ccc3cn[nH]c3c2)c1	none
O=C(Nc1ccc([N+](=O)[O-])cc1Cl)c1cccc([N+](=O)[O-])c1	none
Cc1ccccc1-n1c(Cn2c(=O)sc3ccccc32)nnc1SCC(N)=O	DAX1 inh-1 4.6
COc1ccccc1N(C1=NCCCS1)S(=O)(=O)c1ccc(C(C)(C)C)cc1	none
CCCCn1c(N)c(N(CCOC)C(=O)CSc2ccccc2C)c(=O)[nH]c1=O	DAX1 inh-1 5.3
Cc1ccc(NC(=O)NNC(=O)c2cccs2)cc1	hcDAF-12 act 5.8

Source: PubChem (The Scripps Research Institute Molecular Screening Center)
